What all share (assay): DAPPL (digital affinity profiling via proximity ligation, sequencing); 10 mM Tris-HCl pH 7.5, 50 mM NaCl, 1 mM DTT, 4% glycerol, room temperature, 30 min; GST-TFs on glutathione beads, 16-mer random dsDNA library, 0.1% formaldehyde crosslink after washing; high values mean tight binding
Holding throughout (details): protein: recombinant; tags: N-terminal GST; dsDNA, one strand shown

One assay has as its target T1, ELK3 (Homo sapiens, UniProt P41970 1-407).
T1 sequence: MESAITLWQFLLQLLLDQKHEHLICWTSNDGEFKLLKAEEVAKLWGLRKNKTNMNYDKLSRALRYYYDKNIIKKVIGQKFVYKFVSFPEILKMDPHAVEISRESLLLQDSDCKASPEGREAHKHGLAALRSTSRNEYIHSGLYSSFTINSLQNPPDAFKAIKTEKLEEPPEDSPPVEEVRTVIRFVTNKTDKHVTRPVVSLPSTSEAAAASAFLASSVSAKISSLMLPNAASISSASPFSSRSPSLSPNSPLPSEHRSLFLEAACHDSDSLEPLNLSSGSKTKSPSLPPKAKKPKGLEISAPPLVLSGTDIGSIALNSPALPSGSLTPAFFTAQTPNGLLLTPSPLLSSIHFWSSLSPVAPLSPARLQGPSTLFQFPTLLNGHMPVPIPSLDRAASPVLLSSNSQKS
An outline of the steps: (§1)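 Sequencing on an Illumina NextSeq500 followed washing, crosslinking with 0.1% formaldehyde, proximity ligation (BsaI/T4 ligase, 1 h, 37 °C) and PCR amplification of pools that had been incubated for 30 min at room temperature with 200 nmole of a random double-stranded 16-mer DNA library in Tris/NaCl/DTT/glycerol buffer. Each pool held DNA-barcoded human transcription factors, expressed in yeast as GST fusions and captured on glutathione beads, plus a tag-only sample. Binding signal is a hexamer's read frequency for a factor divided by its frequency in the tag-only sample.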

The next assay deals with T2, SPIC (Homo sapiens, UniProt Q8N5J4 1-248).
T2 sequence: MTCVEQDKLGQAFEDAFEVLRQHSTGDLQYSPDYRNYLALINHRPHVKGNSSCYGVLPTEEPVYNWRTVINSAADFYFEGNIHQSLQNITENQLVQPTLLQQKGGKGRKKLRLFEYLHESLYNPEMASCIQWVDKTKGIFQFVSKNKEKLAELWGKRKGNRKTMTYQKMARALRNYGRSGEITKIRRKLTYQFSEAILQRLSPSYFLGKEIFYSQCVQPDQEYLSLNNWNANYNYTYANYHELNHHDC
An outline of the steps: as §1

The next assay deals with T3, ELK4 (Homo sapiens, UniProt P28324-2 1-405).
T3 sequence: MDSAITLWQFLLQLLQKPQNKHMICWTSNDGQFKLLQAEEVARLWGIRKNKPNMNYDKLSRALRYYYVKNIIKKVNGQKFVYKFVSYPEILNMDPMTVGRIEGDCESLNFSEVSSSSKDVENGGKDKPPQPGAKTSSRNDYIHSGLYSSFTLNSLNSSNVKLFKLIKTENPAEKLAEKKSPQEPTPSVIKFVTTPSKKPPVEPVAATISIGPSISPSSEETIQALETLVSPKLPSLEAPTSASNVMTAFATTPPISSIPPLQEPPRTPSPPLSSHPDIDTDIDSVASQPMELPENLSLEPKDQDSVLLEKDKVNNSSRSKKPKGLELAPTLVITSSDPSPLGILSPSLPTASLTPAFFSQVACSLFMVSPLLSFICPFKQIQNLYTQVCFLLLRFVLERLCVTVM
An outline of the steps:
as §1

A further assay has as its target T4, ELF3 (Homo sapiens, UniProt P78545 1-371).
T4 sequence: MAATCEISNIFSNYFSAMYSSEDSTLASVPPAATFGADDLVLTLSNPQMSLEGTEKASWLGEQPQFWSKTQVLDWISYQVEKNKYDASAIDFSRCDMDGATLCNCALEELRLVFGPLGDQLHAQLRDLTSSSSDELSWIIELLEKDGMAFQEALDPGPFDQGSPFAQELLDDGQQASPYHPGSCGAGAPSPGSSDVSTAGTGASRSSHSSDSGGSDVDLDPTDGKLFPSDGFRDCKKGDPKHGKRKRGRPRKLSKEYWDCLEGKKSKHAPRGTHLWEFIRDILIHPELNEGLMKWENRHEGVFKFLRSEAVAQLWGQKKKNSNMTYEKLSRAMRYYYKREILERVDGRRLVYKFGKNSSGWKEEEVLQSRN
An outline of the steps:
as §1

Another assay has as its target ETV1 (Homo sapiens, UniProt P50549 1-477). An outline of the steps:
as §1

In a further assay the target is T5, ERF (Homo sapiens, UniProt P50548 1-548).
T5 sequence: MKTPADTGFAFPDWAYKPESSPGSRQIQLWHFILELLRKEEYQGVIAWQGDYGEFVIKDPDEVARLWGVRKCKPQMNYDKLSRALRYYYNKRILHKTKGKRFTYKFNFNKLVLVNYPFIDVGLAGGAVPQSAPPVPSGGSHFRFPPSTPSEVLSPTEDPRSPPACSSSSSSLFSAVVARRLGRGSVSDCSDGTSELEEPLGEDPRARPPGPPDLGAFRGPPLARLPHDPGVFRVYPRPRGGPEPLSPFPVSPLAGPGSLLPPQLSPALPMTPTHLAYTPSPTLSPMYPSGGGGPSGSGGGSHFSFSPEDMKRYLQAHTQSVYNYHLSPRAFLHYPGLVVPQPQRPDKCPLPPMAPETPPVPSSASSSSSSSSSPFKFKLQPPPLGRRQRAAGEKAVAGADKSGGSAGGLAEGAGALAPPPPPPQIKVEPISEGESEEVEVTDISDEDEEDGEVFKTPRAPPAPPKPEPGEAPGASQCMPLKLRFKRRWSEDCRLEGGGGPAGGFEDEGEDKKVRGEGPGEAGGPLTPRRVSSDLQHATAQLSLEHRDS
A digest of the protocol:
as §1

The target of a further assay is T6, ETS2 (Homo sapiens, UniProt P15036 1-469).
T6 sequence: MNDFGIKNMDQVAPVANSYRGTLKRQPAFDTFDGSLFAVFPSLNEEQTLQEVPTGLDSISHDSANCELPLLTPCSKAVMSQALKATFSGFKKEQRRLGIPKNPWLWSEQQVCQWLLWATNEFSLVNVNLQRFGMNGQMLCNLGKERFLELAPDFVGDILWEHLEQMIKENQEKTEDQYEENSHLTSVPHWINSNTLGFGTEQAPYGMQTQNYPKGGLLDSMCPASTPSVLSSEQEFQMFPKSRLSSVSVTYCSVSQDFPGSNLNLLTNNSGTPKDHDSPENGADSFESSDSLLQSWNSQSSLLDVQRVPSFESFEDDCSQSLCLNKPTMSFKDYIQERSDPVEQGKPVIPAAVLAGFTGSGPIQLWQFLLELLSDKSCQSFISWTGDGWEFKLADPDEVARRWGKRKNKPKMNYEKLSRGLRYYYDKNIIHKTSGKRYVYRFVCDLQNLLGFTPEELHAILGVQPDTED
An outline of the steps: as §1

The target of another assay is ETV6 (Homo sapiens, UniProt P41212 1-452). A digest of the protocol: as §1
Sequence of ETV6 (P41212 whole entry): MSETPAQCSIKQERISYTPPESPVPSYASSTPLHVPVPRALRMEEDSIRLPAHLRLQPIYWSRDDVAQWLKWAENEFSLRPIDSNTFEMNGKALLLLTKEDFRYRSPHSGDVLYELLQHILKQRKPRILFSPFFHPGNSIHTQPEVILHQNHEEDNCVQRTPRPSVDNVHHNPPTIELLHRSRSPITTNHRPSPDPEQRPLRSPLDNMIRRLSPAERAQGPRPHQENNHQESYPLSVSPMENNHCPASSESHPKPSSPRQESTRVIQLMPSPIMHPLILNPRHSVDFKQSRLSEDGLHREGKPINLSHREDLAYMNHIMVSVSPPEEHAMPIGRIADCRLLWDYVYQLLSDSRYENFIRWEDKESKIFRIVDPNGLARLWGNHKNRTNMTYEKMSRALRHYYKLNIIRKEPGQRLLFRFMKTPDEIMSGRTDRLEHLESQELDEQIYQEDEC

Sequence of ETV1 (P50549 whole entry): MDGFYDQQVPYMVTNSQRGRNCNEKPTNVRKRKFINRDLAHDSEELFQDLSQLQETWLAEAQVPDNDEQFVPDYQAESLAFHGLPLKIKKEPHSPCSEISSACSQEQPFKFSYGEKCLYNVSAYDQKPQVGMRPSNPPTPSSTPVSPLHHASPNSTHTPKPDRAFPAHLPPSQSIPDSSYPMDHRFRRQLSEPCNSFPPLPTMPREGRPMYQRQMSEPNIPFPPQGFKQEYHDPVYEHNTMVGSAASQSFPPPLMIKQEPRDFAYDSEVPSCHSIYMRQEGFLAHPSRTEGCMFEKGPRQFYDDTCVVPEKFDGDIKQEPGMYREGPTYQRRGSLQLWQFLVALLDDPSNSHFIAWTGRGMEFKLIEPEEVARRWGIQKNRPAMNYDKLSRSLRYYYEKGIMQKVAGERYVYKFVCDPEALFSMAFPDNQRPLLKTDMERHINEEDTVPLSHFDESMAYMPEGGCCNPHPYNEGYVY

For the sequence TAAGGG, the binding signal with ELK3 was 1.04 fold enrichment (6-mer frequency, TF over GST control); with SPIC it was 1.18 fold enrichment (6-mer frequency, TF over GST control); with ELK4, 1.1 fold enrichment (6-mer frequency, TF over GST control); with ELF3, 1.09 fold enrichment (6-mer frequency, TF over GST control); with ETV1, 1.05 fold enrichment (6-mer frequency, TF over GST control); with ERF it was 1.01 fold enrichment (6-mer frequency, TF over GST control). Also, the binding signal with ETS2 is 1 fold enrichment (6-mer frequency, TF over GST control); with ETV6, 1.01 fold enrichment (6-mer frequency, TF over GST control).

Values taken from PMC7862700, “An all-to-all approach to the identification of sequence-specific readers for epigenetic DNA modifications on cytosine”.
